Reference: PubChem BioAssay
Results filed as inconclusive are left out. Calls of active or inactive are those of the source.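 The calls were made as follows, unless noted: active = differentiation response of at least 50%, scaled between solvent and reference control, from cells with both markers; inactive = the rest.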

Experiments:
[1] = rapamycin-like changes in RPL19A-GFP expression – cell-based, S. cerevisiae, multiplex flow cytometry, primary screen (AID 1862; in the data active = percent of DMSO control GFP below about 86%;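 also: lower values mimic rapamycin by blocking the RPL19A rise seen in DMSO cells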); conditions: S. cerevisiae RPL19A-GFP strain, flow cytometry fluorescence, 3 h; at 10 µM; stronger effect = lower value
[2] = TOR pathway GLN3 branch reporter MEP2-GFP changes – S. cerevisiae, multiplex flow cytometry, primary screen (AID 1867;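 active = GFP response, as percent of the DMSO control, above the screen-wide mean plus 3 SD, about 139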;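 also: median GFP channel fluorescence of barcode-gated MEP2-GFP cells measured by flow cytometry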); conditions: S. cerevisiae MEP2-GFP strain, 3 h, at 10 µM, stronger effect = higher value, 100% means same as DMSO wells
[3] = TOR pathway RTG branch CIT2 reporter changes – S. cerevisiae, GFP fusion, multiplex flow cytometry, primary screen (AID 1870;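 active = percent response above a set limit, the screen-wide mean plus 3 SD, cut at about 130% in these data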;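 also: barcoded CIT2-GFP strain pooled with four other GFP strains with rapamycin as positive control; median GFP fluorescence per well over plate mean of DMSO wells so 100% = DMSO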); conditions: S. cerevisiae CIT2-GFP expression, 3 h, at 10 µM, stronger effect = higher value
[4] = TOR pathway LAP4-GFP level changes – S. cerevisiae, multiplex flow cytometry, primary screen (AID 1873;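 active = GFP signal, as percent of the solvent control, above the screen mean plus 3 SD, about 149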); conditions: S. cerevisiae LAP4-GFP expression, 3 h, at 10 µM, stronger effect = higher value
[5] = reduced mouse 2C T cell binding to pMHC/ICAM-1 vesicles – MLPCN validation set, flow cytometry, LFA-1/ICAM-1 modulator project, pilot screen (AID 2523;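 active = response below a set limit, under 55% cells CD8-positive and vesicle-bound, and CD8 cells' 90th-percentile brightness under 279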;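 as to vesicle binding response: mean PE anti-B7-1 fluorescence of CD8+ cells relative to row control; 100% = QL9-loaded vesicles with DMSO vehicle in the same plate row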); conditions: 2C mouse CD8+ T cells, at 7 µM, stronger effect = lower value; double positive events: measured here: CD8+/vesicle+ event percentage
[6] = target: Integrin beta-1 (Homo sapiens) + Integrin alpha-4 (Homo sapiens) (UniProt P13612+P05556); experiment: alpha4beta1 integrin LIBS antibody binding reduction – U937 cells, HUTS-21 mAb, flow cytometry, validation set, VLA-4 allosteric modulator project, pilot screen (AID 2674;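 active = inhibition above 50%, about 3 SD of the validation set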;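 also: antibody binding induced by the VLA-4 ligand LDV present at three times its Kd; 0% = LDV ligand with antibody and no compound and 100% = antibody without LDV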); conditions: HUTS-21 LIBS mAb binding, at 6.7 µM, stronger effect = higher value, binding induced by LDV ligand
[7] = calorie-restriction mimetic ROS inhibitors, yeast – validation compound set, pilot screen (AID 2706;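 active = superoxide response below 65% of plate, a cut near 3 SD across the whole screen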;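 also: yeast exposed to compound for one week at 30 degrees C before staining; 100% = mean of all compound wells on the same plate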); conditions: S. cerevisiae aging, superoxide DHE fluorescence; at 10 µM, stronger effect = lower value
[8] = target: Beta-adrenergic receptor kinase 1 (Homo sapiens) (UniProt P25098); experiment: GRK2 binders displacing RNA aptamer, biochemical, validation, human GRK2, bead flow cytometry (AID 488806;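 active = aptamer binding inhibition above 30%, about 3 SD of noise from non-fluorescent compounds; inactive = inhibition at or below 30%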); conditions: bead-bound GRK2, FAM-aptamer displacement, at 10 µM, stronger effect = higher value
[9] = target: Beta-2 adrenergic receptor (Homo sapiens) (UniProt P07550); experiment: agonist-induced loss of surface beta2AR – cell-based, FAP fluorogen, flow cytometry, validation set, pilot screen (AID 504459;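 active = percent response above 42, roughly 3 SD of non-fluorescent test compounds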;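 also: agonist-driven loss of surface beta2AR via internalization measured by FAP dye flow cytometry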); conditions: Am2.2-beta2AR cells, at 10 µM, stronger effect = higher value
[10] = target: AP-2 complex subunit beta (Homo sapiens) (UniProt P63010); experiment: beta-arrestin/AP2 interaction blockers – biochemical, validation set, GST-AP2 beads, flow cytometry, pilot screen (AID 504541;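 active = inhibition above 54%, about 3 SD of non-fluorescent compounds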;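 also: AP2 carries R879A mutation and is captured from E. coli lysate; bead-bound FITC arrestin peptide fluorescence measuring arrestin peptide binding to AP2; 0% = DMSO wells and 100% = excess unlabeled arrestin peptide control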); conditions: FITC arrestin peptide, at 10 µM, stronger effect = higher value, AP2 beta2 appendage fragment, R879A mutant
[11] = cytosolic pH regulators acting via V-ATPase – S. cerevisiae, pHLuorin, HTS validation (AID 504600; in the data active = response above about 15%;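 also: plate controls were DMSO for no effect and reference compound for full effect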); conditions: V-ATPase proton transport, at 10 µM, stronger effect = higher value
[12] = system: anti-desmoglein-3 scFv antibody binding to human DSG3; experiment: blockers of pathogenic pemphigus antibody–desmoglein-3 binding – biochemical, validation compound set, bead-based, flow cytometry, pilot screen (AID 588368;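 active = binding below the plate cutoff, the plate median minus 3 SD, with a reading above zero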;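 also: signal is the median channel fluorescence of bead-bound GFP antibody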); conditions: Protein G beads, DSG3-Fc, scFv-GFP binding, at 10 µM, stronger effect = lower value
[13] = Nile Red efflux blockade in pump-expressing yeast – validation compound set, multiplex, phenotypic, pilot screen (AID 588506;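 active = efflux inhibition above 0.42, the validation set average plus 4 SD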;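 also: Nile Red retained in cells so higher fluorescence means more efflux inhibition; 0 = negative control wells and 1 = enniatin B 25 µM full block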); conditions: S. cerevisiae pump-expressing triplex, Nile Red efflux flow cytometry; at 10 µM; stronger effect = higher value; the pumps come from Candida albicans
[14] = target: ATP-binding cassette sub-family B member 6 (Homo sapiens) (UniProt Q9NP58); experiment: blockers of ABCB6-driven porphyrin uptake – K562-ABCB6 cells, flow cytometry, validation set, pilot screen (AID 588550;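 active = inhibition above the screen-wide mean plus 3 SD, about 51%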;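 also: 0% = DMSO wells and 100% = benzethonium chloride 70 µM positive control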); conditions: K562-ABCB6 porphyrin accumulation, 1 h, at 10 µM, stronger effect = higher value
[15] = AML differentiation inducers, ER-HoxA9 marrow cells – cell-based, GFP/MAC1 double positive, flow cytometry, validation set, primary screen (AID 588685); conditions: stronger effect = higher value, normalized: vehicle 0, fulvestrant 100;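 also: compound exposure lasts four days before antibody staining and flow analysis; 0% = DMSO wells and 100% = 5 µM fulvestrant positive control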
[16] = yeast AGP1-GFP level changes, GLN3 branch – cell-based, multiplex flow cytometry, S. cerevisiae, primary screen (AID 1887;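 active = GFP signal above the screen-wide mean plus 3 SD, that is over about 124.5% of the solvent control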;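 also: AGP1-GFP fusion strain of S. cerevisiae within a five-strain barcoded multiplex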); conditions: 3 h, at 10 µM, stronger effect = higher value
[17] = hit retest on RPL19A-GFP reporter strain – cell-based, S. cerevisiae, flow cytometry, cherry picks, mother/daughter gates, confirmation (AID 2270;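 active = GFP response below 50% of the DMSO control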); conditions: 3 h, at 10 µM, stronger effect = lower value, 100 = same GFP as DMSO wells
[18] = yeast TOR pathway reporter LAP4-GFP change – cell-based, cherry picks, flow cytometry, mother/daughter gates, confirmation (AID 2271;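 active = GFP response above 150% of the DMSO control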;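 also: ratio of sample to DMSO plate mean so 100% equals DMSO level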); conditions: S. cerevisiae LAP4-GFP strain, 3 h, at 10 µM, stronger effect = higher value, 100 means same as DMSO control
[19] = TOR pathway reporter MEP2-GFP, retest of hits – S. cerevisiae, flow cytometry GFP, cherry picks, confirmation (AID 2272;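 active = GFP response above 150% of the DMSO control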;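 also: ratio of well signal to plate DMSO mean so 100% equals DMSO level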); conditions: S. cerevisiae MEP2-GFP strain, 3 h, at 10 µM, stronger effect = higher value
[20] = TOR pathway CIT2 reporter hit retest – S. cerevisiae, GFP fusion, cherry picks, mother/daughter gates, confirmation (AID 2274;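 active = GFP response above 150% of the DMSO level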); conditions: S. cerevisiae CIT2-GFP strain, flow cytometry, 3 h, at 10 µM, stronger effect = higher value
[21] = measured here: daughter cell gate
[22] = measured here: mother cell gate

Chain of Integrin beta-1 (Homo sapiens) + Integrin alpha-4 (Homo sapiens) (P05556 whole entry, looked up): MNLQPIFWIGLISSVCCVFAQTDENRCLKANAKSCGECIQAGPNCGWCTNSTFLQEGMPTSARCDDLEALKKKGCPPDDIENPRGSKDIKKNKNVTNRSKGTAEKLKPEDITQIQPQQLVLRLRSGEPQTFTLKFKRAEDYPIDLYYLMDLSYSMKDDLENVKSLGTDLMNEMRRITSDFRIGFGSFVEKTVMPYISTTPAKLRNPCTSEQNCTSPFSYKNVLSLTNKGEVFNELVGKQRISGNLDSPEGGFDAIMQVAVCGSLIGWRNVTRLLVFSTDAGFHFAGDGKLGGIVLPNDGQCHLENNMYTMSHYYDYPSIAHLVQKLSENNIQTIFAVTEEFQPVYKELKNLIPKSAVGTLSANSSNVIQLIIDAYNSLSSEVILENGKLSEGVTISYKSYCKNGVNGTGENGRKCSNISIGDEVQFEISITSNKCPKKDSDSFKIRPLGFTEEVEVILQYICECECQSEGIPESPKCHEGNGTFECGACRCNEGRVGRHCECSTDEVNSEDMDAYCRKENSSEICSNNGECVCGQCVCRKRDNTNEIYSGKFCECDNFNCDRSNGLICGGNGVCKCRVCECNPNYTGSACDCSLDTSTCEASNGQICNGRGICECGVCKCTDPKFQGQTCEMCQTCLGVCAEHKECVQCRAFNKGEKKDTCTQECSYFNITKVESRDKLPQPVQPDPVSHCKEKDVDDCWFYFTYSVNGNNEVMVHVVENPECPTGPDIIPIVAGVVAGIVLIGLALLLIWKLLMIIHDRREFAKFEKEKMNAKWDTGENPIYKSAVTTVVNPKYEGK
Chain of Integrin beta-1 (Homo sapiens) + Integrin alpha-4 (Homo sapiens) (P13612 whole entry, looked up): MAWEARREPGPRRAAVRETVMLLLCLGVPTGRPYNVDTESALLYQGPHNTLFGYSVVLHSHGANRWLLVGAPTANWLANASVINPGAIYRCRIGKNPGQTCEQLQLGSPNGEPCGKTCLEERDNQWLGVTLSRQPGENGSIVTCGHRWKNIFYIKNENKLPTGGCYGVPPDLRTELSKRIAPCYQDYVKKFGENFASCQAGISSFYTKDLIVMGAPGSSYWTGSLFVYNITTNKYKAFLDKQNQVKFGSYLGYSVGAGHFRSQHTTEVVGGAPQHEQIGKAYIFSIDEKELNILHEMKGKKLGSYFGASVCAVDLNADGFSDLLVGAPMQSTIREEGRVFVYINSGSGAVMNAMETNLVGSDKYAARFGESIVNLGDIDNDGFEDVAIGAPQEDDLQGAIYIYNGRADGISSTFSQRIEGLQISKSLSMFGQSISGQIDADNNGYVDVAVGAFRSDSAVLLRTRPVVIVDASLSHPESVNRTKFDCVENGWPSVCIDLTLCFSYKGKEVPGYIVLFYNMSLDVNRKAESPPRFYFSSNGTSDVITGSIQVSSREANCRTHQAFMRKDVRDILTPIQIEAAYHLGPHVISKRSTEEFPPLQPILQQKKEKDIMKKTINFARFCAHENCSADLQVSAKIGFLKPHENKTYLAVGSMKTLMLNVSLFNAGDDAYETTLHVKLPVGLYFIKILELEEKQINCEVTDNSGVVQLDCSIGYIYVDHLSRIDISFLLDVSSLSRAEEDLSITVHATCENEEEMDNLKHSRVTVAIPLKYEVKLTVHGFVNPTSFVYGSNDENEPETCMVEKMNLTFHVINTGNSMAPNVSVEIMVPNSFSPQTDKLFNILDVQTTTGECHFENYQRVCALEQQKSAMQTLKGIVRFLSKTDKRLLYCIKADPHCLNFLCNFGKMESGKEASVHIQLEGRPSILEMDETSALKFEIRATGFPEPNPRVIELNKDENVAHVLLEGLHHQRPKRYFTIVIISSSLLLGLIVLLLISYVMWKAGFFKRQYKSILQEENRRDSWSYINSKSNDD
Chain of ATP-binding cassette sub-family B member 6 (Homo sapiens) (Q9NP58 whole entry, looked up): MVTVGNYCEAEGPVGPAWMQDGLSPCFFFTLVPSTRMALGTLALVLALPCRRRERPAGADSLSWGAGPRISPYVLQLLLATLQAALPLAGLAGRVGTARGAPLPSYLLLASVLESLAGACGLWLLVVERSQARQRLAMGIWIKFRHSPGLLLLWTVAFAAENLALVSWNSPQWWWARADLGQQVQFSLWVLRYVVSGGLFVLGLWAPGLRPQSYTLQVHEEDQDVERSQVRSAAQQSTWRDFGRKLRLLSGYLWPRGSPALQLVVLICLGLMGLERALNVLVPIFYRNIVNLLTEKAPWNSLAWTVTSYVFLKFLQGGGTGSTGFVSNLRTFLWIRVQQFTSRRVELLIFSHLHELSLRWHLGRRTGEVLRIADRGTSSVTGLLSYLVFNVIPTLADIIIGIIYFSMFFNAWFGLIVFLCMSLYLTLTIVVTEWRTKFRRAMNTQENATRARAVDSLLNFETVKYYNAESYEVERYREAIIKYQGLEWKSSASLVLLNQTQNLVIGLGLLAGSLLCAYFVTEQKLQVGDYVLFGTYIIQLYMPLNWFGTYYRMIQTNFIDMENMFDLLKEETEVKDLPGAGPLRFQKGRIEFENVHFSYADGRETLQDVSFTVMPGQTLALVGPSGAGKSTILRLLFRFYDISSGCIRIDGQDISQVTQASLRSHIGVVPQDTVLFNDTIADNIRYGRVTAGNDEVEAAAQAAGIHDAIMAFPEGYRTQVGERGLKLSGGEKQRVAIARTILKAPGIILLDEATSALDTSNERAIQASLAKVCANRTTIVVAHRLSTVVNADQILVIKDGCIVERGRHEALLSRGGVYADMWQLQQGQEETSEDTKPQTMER
Chain of Beta-adrenergic receptor kinase 1 (Homo sapiens) (P25098 whole entry, looked up): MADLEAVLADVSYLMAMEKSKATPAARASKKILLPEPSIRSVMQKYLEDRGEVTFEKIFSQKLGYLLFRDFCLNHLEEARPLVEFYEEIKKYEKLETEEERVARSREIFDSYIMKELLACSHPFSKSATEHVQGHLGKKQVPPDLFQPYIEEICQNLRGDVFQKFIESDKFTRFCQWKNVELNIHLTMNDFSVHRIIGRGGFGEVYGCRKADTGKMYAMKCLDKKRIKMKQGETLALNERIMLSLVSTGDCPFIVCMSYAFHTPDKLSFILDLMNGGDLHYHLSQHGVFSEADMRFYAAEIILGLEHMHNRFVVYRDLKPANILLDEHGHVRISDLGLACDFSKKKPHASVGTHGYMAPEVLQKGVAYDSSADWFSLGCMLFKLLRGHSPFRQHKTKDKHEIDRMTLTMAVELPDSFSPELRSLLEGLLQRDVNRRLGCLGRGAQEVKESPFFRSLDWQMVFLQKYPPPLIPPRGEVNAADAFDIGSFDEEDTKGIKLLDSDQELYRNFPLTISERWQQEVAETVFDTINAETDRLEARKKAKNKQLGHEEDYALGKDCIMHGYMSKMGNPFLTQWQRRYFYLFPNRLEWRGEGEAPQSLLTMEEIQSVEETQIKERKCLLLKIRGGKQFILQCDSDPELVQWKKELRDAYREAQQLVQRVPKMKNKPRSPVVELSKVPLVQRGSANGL
Chain of Beta-2 adrenergic receptor (Homo sapiens) (P07550 whole entry, looked up): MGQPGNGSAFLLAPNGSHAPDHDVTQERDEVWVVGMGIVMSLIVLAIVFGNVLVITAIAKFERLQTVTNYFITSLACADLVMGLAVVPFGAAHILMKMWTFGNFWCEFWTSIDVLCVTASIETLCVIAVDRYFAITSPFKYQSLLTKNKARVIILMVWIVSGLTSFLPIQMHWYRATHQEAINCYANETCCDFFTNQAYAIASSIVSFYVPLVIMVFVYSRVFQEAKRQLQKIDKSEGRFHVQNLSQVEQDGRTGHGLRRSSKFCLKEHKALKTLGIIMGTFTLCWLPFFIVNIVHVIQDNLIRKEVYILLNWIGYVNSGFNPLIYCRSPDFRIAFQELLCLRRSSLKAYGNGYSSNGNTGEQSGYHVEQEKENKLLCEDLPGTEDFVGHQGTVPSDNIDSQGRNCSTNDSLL
Chain of AP-2 complex subunit beta (Homo sapiens) (P63010 whole entry, looked up, the tested form may be a part, one chain of several): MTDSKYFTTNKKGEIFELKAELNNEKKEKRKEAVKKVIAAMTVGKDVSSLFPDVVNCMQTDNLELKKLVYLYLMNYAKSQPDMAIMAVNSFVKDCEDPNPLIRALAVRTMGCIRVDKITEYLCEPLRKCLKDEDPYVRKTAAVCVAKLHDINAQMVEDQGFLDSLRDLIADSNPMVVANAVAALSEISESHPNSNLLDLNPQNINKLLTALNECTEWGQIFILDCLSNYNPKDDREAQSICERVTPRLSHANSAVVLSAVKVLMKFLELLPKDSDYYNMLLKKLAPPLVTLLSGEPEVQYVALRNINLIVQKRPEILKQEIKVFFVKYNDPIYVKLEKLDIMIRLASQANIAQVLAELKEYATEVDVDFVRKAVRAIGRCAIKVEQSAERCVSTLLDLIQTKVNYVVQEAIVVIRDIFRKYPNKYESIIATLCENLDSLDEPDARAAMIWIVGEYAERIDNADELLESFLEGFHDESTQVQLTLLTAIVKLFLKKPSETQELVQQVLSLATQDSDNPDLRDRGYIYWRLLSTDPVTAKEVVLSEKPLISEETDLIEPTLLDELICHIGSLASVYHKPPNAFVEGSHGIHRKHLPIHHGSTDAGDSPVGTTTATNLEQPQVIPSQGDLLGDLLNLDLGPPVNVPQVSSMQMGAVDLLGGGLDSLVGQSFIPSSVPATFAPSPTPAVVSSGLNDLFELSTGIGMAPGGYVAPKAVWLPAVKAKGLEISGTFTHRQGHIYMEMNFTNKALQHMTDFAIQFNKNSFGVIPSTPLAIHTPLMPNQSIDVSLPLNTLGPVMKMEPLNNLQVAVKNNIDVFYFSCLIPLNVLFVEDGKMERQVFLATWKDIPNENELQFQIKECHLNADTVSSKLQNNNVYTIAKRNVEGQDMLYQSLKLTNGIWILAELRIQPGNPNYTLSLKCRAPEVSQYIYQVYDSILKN

COc1ccc(NC(=O)C2C(=O)N(CCO)C3(C)CC2c2ccccc2O3)cc1 (centres undefined)
inactive: percent of DMSO control GFP [1] 99.6% | GFP response vs DMSO [2] 106% | percent response of DMSO control [3] 104% | GFP response vs DMSO [4] 79.8% | vesicle binding response [5] 158% | inhibition [6] 5.49% | superoxide response (% of plate) [7] 96.6% | aptamer binding inhibition [8] 3% | response [9] -2.11% | inhibition [10] 6.58% | response [11] -0.98% | binding (% of control) [12] 107% | efflux inhibition (fraction of control) [13] -0.46 | inhibition [14] 13% | differentiation response [15] 5.73%
70.2%: double positive events [5]

O=c1n(CCCN2CCN(c3cccc(Cl)c3)CC2)nc2ccccn12
69.6%: double positive events [5]
inactive: percent of DMSO control GFP [1] 91.5% | GFP response vs DMSO [2] 112% | percent response of DMSO control [3] 106% | GFP response vs DMSO [4] 75.9% | GFP response, % of DMSO [16] 92.4% | inhibition [6] 1.61% | superoxide response (% of plate) [7] 102% | aptamer binding inhibition [8] 2% | response [9] 2.3% | inhibition [10] -2.13% | response [11] 1.41% | binding (% of control) [12] 102% | efflux inhibition (fraction of control) [13] -0.2 | inhibition [14] 11% | differentiation response [15] 5.73%

C[N+](C)(C)CCOP(=O)(O)OP(=O)([O-])OC[C@H]1O[C@@H](n2ccc(N)nc2=O)[C@H](O)[C@@H]1O
inactive: percent of DMSO control GFP [1] 101% | GFP response vs DMSO [2] 113% | percent response of DMSO control [3] 112% | GFP response vs DMSO [4] 82% | GFP response, % of DMSO [16] 102% | inhibition [6] -12.9% | superoxide response (% of plate) [7] 89.1% | aptamer binding inhibition [8] 2% | response [9] 3.17% | inhibition [10] -4.05% | response [11] -1.87% | binding (% of control) [12] 101% | efflux inhibition (fraction of control) [13] -0.17 | inhibition [14] 10% | differentiation response [15] -7.37%
68.8%: double positive events [5]

CCCCC/C=C\C[C@H](O)/C=C/c1cccc(C[C@H](O)CCCCO)n1
52.3%: double positive events [5]
inactive: percent of DMSO control GFP [1] 97.9% | GFP response vs DMSO [2] 111% | percent response of DMSO control [3] 111% | GFP response vs DMSO [4] 75.9% | inhibition [6] -3.24% | superoxide response (% of plate) [7] 116% | aptamer binding inhibition [8] 1% | response [9] -7.36% | inhibition [10] -4.61% | response [11] 1.37% | binding (% of control) [12] 103% | efflux inhibition (fraction of control) [13] 0.16 | inhibition [14] 10% | differentiation response [15] -2.46%
active: vesicle binding response [5] 41.1%

CC1(C)CC(=O)C(C(=O)CCCCC(=O)C2C(=O)CC(C)(C)CC2=O)C(=O)C1
inactive: percent of DMSO control GFP [1] 105% | GFP response vs DMSO [2] 114% | percent response of DMSO control [3] 112% | GFP response vs DMSO [4] 91.3% | vesicle binding response [5] 197% | inhibition [6] -6.15% | superoxide response (% of plate) [7] 97.2% | aptamer binding inhibition [8] -1% | response [9] -2.15% | inhibition [10] -8.71% | response [11] -8.22% | binding (% of control) [12] 114% | efflux inhibition (fraction of control) [13] -0.24 | inhibition [14] 14% | differentiation response [15] -2.46%
76%: double positive events [5]

O=c1[nH]c(=O)n([C@H]2C[C@H](O)[C@@H](CO)O2)cc1F
72.9%: double positive events [5]
inactive: percent of DMSO control GFP [1] 91.1% | percent response of DMSO control [3] 101% | GFP response vs DMSO [4] 93.5% | GFP response vs DMSO [17] 98.6% | GFP response relative to DMSO [18] 97.3% | GFP response vs DMSO [19] 101% | GFP response, % of DMSO [20] 93.4% | vesicle binding response [5] 155% | inhibition [6] 4.52% | superoxide response (% of plate) [7] 94.8% | aptamer binding inhibition [8] 9% | response [9] -2.6% | inhibition [10] 1.52% | response [11] -0.54% | binding (% of control) [12] 98% | efflux inhibition (fraction of control) [13] -0.38 | inhibition [14] 11% | differentiation response [15] -5.73%
97.2%: GFP response relative to DMSO ([18]; measured here: mother cell gate response)
96.6%: GFP response relative to DMSO ([18]; measured here: daughter cell gate response)
93.7%: GFP response, % of DMSO [20, 21] | GFP response, % of DMSO [20, 22]
99.2%: GFP response vs DMSO [17, 22]
active: GFP response vs DMSO [2] 142%
97.8%: GFP response vs DMSO [17, 21]

Nc1cccc(C(=O)O)c1
inactive: percent of DMSO control GFP [1] 95.5% | GFP response vs DMSO [2] 116% | percent response of DMSO control [3] 122% | GFP response vs DMSO [4] 79.2% | vesicle binding response [5] 214% | inhibition [6] 10.3% | superoxide response (% of plate) [7] 102% | aptamer binding inhibition [8] 4% | response [9] -6.68% | inhibition [10] -0.66% | response [11] 3.11% | binding (% of control) [12] 102% | efflux inhibition (fraction of control) [13] 0.05 | inhibition [14] 6% | differentiation response [15] -0.82%
63.4%: double positive events [5]

COc1ccc(-c2coc3cc(O)cc(O)c3c2=O)cc1
inactive: percent of DMSO control GFP [1] 88.2% | GFP response vs DMSO [2] 99.9% | percent response of DMSO control [3] 116% | GFP response vs DMSO [4] 72.6% | vesicle binding response [5] 199% | inhibition [6] 5.49% | superoxide response (% of plate) [7] 106% | aptamer binding inhibition [8] 0% | response [9] -6.34% | inhibition [10] 1.72% | response [11] 1.71% | binding (% of control) [12] 101% | efflux inhibition (fraction of control) [13] -0.28 | inhibition [14] 7% | differentiation response [15] -9.83%
58.4%: double positive events [5]

COc1cccc(N2C(=O)[C@H]3C(C(=O)c4cnccn4)=NN[C@H]3C2=O)c1
inactive: percent of DMSO control GFP [1] 93.5% | GFP response vs DMSO [2] 123% | percent response of DMSO control [3] 111% | GFP response vs DMSO [4] 79.8% | vesicle binding response [5] 191% | inhibition [6] 14.2% | superoxide response (% of plate) [7] 106% | aptamer binding inhibition [8] 2% | response [9] -6.07% | inhibition [10] -1.17% | response [11] -1.86% | binding (% of control) [12] 98.9% | efflux inhibition (fraction of control) [13] -0.13 | inhibition [14] 8% | differentiation response [15] -4.91%
63.5%: double positive events [5]
